Rows were chosen to be rich in hits. Some 6.3% of all compounds tested hit in one or more screens of this group.
S2 tox – reduces viability in counter-screen for ATXN expression inhibitors. S2 cells (HEK-293 line with an ATXN2-luciferase reporter) viability, CellTiter-Fluor protease fluorescence, 24 h. Potency, µM (titrated, usually from 56.7 µM), usual class: cytotoxic. actives 0.49% (n = 400,000). AID 651635; also: nearly all actives have a fitted effect of over 40% in size
ATXN2 expr inh – reduces ATXN2 reporter expression in HEK-293 cells; Potency, µM (doses to about 57 µM), hits mostly inhibitors; HEK-293 ATXN2-luciferase reporter, luminescence, 24 h; AID 1745845; actives 0.72% (n = 360,000); also: nearly all actives have a fitted effect of over 55% in size
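qHTS (up to 57 uM final) was run with 24 h compound exposure of reporter cells at 37 °C. Each well was multiplexed: SteadyGlo luminescence measured ATXN2-luciferase expression after a fluorogenic Gly-Phe-AFC viability readout (25 uM final).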
RORgamma inh – ROR gamma (mouse) transcription inhibition; P51450; Drosophila S2 Gal4-RORgamma UAS-luciferase reporter, 20 h; Potency, µM (series often up to 53.6 µM), usual class: inhibitors; actives 5.4% (n = 310,000); also: nearly all actives have a fitted effect of over 60% in size
Target sequence (P51450 whole entry, looked up, the tested form may be a part): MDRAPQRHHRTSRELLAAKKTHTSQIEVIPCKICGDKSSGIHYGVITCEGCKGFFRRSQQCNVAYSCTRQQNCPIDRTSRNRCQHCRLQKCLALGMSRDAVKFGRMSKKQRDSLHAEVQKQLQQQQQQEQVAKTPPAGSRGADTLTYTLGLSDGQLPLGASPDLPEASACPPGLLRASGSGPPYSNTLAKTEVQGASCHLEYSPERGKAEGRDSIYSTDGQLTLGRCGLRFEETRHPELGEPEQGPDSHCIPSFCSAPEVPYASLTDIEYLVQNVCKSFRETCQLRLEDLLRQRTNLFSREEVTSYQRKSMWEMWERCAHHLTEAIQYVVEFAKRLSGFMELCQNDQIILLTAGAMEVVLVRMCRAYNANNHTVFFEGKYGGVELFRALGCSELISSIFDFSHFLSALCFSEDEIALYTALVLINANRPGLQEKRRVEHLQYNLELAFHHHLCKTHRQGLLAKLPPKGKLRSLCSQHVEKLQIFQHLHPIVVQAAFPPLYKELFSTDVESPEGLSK
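A Gal4/UAS one-hybrid system in insect cells: metallothionein-promoter Gal4–ROR gamma fusion plus Photinus luciferase reporter. Copper sulfate 700 uM final, 20 hr ambient incubation, luminescent detection after 10 min with reagent.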
VP16 counter – Gal4-VP16 reporter inhibition counter-screen. Potency, µM (top dose mostly 53.6 µM), actives largely listed as inhibitors. actives 3.5% (n = 310,000). Drosophila S2 Gal4-VP16 UAS-luciferase, luminescence, 20 h. AID 2546;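 also: Gal4-VP16 expression switched on by copper sulfate through the metallothionein promoter; nearly all actives have a fitted effect of over 50% in size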
HepG2 tox – counter-screen for TGF-b inhibitors: cytotoxicity in HepG2 cells | actives 0.76% (n = 410,000) | Potency, µM (top dose mostly 46.1 µM), most hits filed as cytotoxic | AID 588856 | HepG2 CAGA-GFP viability, ATP luminescence, 18 h
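CellTiter-Glo luminescence gave cytotoxicity after 18 hours at 37 degrees C. The cells were HepG2 CAGA-GFP in 1% FBS DMEM, stimulated with 500 pg/mL TGF-beta after compound addition. %Activity was normalised to no-cell wells (complete cell-killing) and DMSO (no toxicity), and curves were fitted and classified.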
TGFb inhibitor – TGF-b pathway inhibition; Potency, µM (top dose mostly 46.1 µM), hits mostly inhibitors; actives 1.2% (n = 410,000); HepG2 CAGA-GFP TGF-b/SMAD3 reporter, GFP fluorescence, 18 h; TGF-beta stimulated, 500 pg/mL final; also: nearly all actives have a fitted effect of over 65% in size
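Inhibition was scored as loss of TGF-beta-induced (500 pg/mL final, 18 hours, 37 degrees C) GFP in HEPG2 cells carrying a CAGA-GFP reporter, in DMEM with 1% FBS. Well GFP was summed per cell; Activity was normalised to unstimulated and stimulated DMSO wells, then concentration-response fitting.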
Hits are given with their value; . = inactive; ? = inconclusive; / = not tested or not shown; ! = not active in a repeat; [ ] = dose if it differs, or a comment. Calls follow the shape of the dose curve; as a rule, active = well fitted curve in the direction sought with a large enough effect; inconclusive = small, poorly fitted or top-dose-only effect, or another doubt; inactive = no such curve, though single readings can be large; an effect the other way counts as inactive or inconclusive.

SMILES	S2 tox	ATXN2 expr inh	RORgamma inh	VP16 counter	HepG2 tox	TGFb inhibitor
COc1ccc(CN2CCC(n3cc(C(=O)N4CCCC4)nn3)CC2)c(OC)c1C	.	/	/	/	/	/
CCOc1ccc(NC(=O)CCCn2c(=S)[nH]c3ccsc3c2=O)cc1	.	.	12.6µM	?	.	.
S=c1[nH]nc(C2CCCCC2)n1/N=C/c1ccccn1	.	.	.	.[10 µM]	.	.
O=C(CNC(=O)c1ccccc1)N/N=C/c1cc(Br)ccc1O	.	28µM	2.5µM	7.1µM	.	.
COc1cc(-n2nc(C)c3c2OC(N)=C(C#N)C3c2ccccc2)c(Cl)c(Br)c1O (configuration not stated)	14µM	.	.	.	.	?
O=C(CC1S/C(=N/N=C/c2cccs2)NC1=O)Nc1ccc(Cl)cc1 (configuration not stated)	?	.	?	?	.	.
CCN(CC(=O)Nc1cccc(OC)c1)C(=O)C1CC(=O)N(Cc2ccccc2Cl)C1 (configuration not stated)	.	/	/	/	.	.
Cc1ccc(C2CCN(C(=O)Nc3ccc(Cl)c(Cl)c3)C2)cc1 (configuration not stated)	/	/	/	/	.	?
O=C(CCc1ccccc1)NC(=S)NCc1ccco1	.	.	7.9µM	?	.	.
CC(=O)Nc1cccc(NC(=O)c2ccco2)c1	/	/	.	.	.	.
O=C(c1ccccc1O)N1N=C(c2ccccc2)CC1(O)C(F)(F)F (configuration not stated)	.	.	8.9µM	?	.	?
O=C(c1ccncc1)N1N=C2CCCCCC2C1(O)C(F)(F)F (configuration not stated)	.	.	.	.	.	.
O=S(=O)(Nc1cccc2cccnc12)c1ccccc1Br	/	/	/	/	.	6.31µM
CC1=NN(C(=O)c2cccnc2)C(O)(C(F)(F)F)C1 (configuration not stated)	.	.	7.9µM	13µM	.	.
CCN(CC)c1nn2c(=O)c(C(=O)NCc3ccccc3Br)cnc2s1	/	/	/	/	.	.
O=C(COC(=O)c1ccc(C(F)(F)F)cc1)NC(=O)C1CCCCC1	/	/	/	/	.	.
CC(C)(C)c1csc(NNC(=O)c2ccc(Br)cc2)n1	.	/	1.3µM	2.8µM	.	?
Cc1ccc(NC(=O)CN2C(=O)N/C(=C/c3ccc(C)o3)C2=O)cc1	.	.	.	?	.	?
CCOc1ccc(NC(=S)NC(C)c2cccs2)cc1 (configuration not stated)	.	.	3.16µM	5.01µM	.	.
O=C(Nc1ccc2c(c1)OCCO2)c1ccccc1F	.	.	?	?	.	.
COc1ccc(/C=C2/SC(=S)N(CCC(=O)O)C2=O)cc1	?	?	5µM	?	.	.
N=c1c2c(-c3ccccc3)c(-c3ccccc3)n(Cc3ccccc3)c2ncn1CCCn1ccnc1	/	?	10µM	10µM	.	?
O=C(NCCC(=O)N1CCCCC1)c1ccccc1Cl	.	.	.	.	.	.
O=C(N/N=C/c1ccc(Br)s1)c1ccncc1	.	.	0.794µM	1µM	.	?
O=C(NCC1CCCCC1)c1cccc([N+](=O)[O-])c1	.	.	.	.	.	.
SMILES	S2 tox	ATXN2 expr inh	RORgamma inh	VP16 counter	HepG2 tox	TGFb inhibitor
Cc1cc(C)cc(CC(Cc2nc3ccccc3[nH]2)c2nc3ccccc3[nH]2)c1 (configuration not stated)	?	?	11.2µM	11.2µM	.	?
O=C(CCc1ccccc1)NNC(=S)NCCc1ccccc1	.	.	7.9µM	?	.	.
Cc1ccc2[nH]c(O)c(N=NC(N)=S)c2c1	.	/	.	.	.	?
Cc1ccccc1NC(=O)COC(=O)c1ccc(S(C)(=O)=O)c([N+](=O)[O-])c1	.	.	14µM	?	10µM!	7.9µM
O=C(NC(=S)Nc1ccccc1N1CCOCC1)c1ccco1	.	.	14.1µM	14.1µM	.	.
N#CC1(c2ccc(NC(=O)c3cccnc3NCc3ccncc3)cc2)CCCC1	/	.	/	/	/	/
O=C(O)C(CCc1ccccc1)N1CCOCC1 (configuration not stated)	.	/	/	/	.	.
CC(=O)c1cccc(NC(=S)NC(=O)c2ccccc2Br)c1	.	.	11µM	.	.	.
CCn1c2ccccc2c2nnc(N3CCN(c4ccc(F)cc4)CC3)nc21	/	/	/	/	.	.
COC(=O)c1ccc(Nc2ncnc3c2cnn3C)cc1	/	/	/	/	.	.
CN(C)c1ccc(NC(=O)Nc2csc3ccccc23)cc1	.	.	.	.	.	.
COc1cc(C(=O)Nc2nc(C)c(Cc3ccc4c(c3)OCO4)s2)cc(OC)c1OC	?	/	7.94µM	?	.	?
CC(=O)Nc1ccc(NC2=Nc3ccccc3N3C2=Nc2c(c(C)nn2-c2ccccc2)C3c2ccccc2)cc1 (configuration not stated)	?	7.9µM	0.089µM	0.89µM	.	.
OC[C@H]1O[C@H](O[C@]2(CCl)O[C@H](CCl)[C@@H](O)[C@@H]2O)[C@H](O)[C@@H](O)[C@H]1Cl	.	.	/	/	/	/
CCN1CCN(Cc2ccc(NC(=O)c3cc(NC(=O)c4cncc(-c5cccs5)c4)cc(OC)c3)cc2C(F)(F)F)CC1	35µM	25µM!	?	?	14µM!	14µM
COc1ccccc1/C=C/C(=O)NCC(=O)N/N=C/c1cc(Br)ccc1OC	?	?	13µM	.	.	?
CCOc1cc(/C=N/NC(=O)N/N=C/c2ccc(O)c(OCC)c2)ccc1O	.	.	/	/	.	.
CCC(=O)N/N=C/c1ccc(-c2ccc([N+](=O)[O-])cc2)o1	.	.	.	.	.	.
C=CCN(CC=C)C(=S)NC(=O)/C=C/c1ccccc1	.	.	14µM	.	.	?
Oc1ccc(Br)cc1-c1cc(-c2ccccc2F)[nH]n1	.	.	1.8µM	3.5µM	.	.
CC1=C(C(=O)N2CCCCCC2)CC(CC(=O)NCCc2ccccn2)C(=O)N1Cc1ccc(F)cc1 (configuration not stated)	.	.	/	/	/	/
O=C(Cn1cncn1)N/N=C/c1cc([N+](=O)[O-])ccc1O	?	/	8.9µM	.	.	.
Cc1ccc(CONC(=O)c2cccc([N+](=O)[O-])c2)cc1	.	.	/	/	.	.
Cc1cc(Br)ccc1NC(=O)CNC(=O)CN(C)Cc1nc2ccccc2c(=O)[nH]1	.	.	12.6µM	.	.	.
CCCN(CCC)S(=O)(=O)c1ccc(C(=O)Nc2nnc(CSC)o2)cc1	?	?	0.89µM	1.3µM	.	.
Cc1cccc(NC(=S)NNC(=O)c2ccccc2Br)c1	.	.	0.89µM	?	.	?
Cc1ccc(-c2ocnc2C(=O)Nc2ccccc2NC(=O)c2ccccn2)cc1	.	.	1.6µM	11µM	.	?
CCCCCCCCSC1=CC(=O)C(OC)=C(OC)C1=O	?	/	/	/	7.1µM	10µM

Bioassay records deposited in PubChem by National Center for Advancing Translational Sciences (NCATS).
